Common to all, as to assay type: functional
The test system of assay [1] is Plasmodium falciparum. The assay can be described thus: GSK_TCMDC: Inhibition of Plasmodium falciparum 3D7 in whole red blood cells, using parasite LDH activity as an index of growth. Test compounds present at 2uM.
For assay [2], the system named is Plasmodium falciparum. The assay can be described thus: GSK_TCMDC: Inhibition of Plasmodium falciparum Dd2 in whole red blood cells, using parasite LDH activity as an index of growth. Test compounds present at 2uM.
Another assay concerns HepG2. The assay can be described thus: GSK_TCMDC: Percent inhibition of human HepG2 cell line. Test compounds present at 10uM.

Usually Inhibition stands for the change of the read-out against control, counted positive when it falls. Lower therefore signals little suppression.

The structures appear in SMILES notation.

With `CC(C)[C@H](NC(=O)c1c(CN2CCC(N3CCCCC3)CC2)c(-c2ccccc2)nc2cc(O)ccc12)c1ccccc1`, the Inhibition is reported as 100% in the assay on Plasmodium falciparum [1], 73% in the assay on Plasmodium falciparum [2] and 10% with HepG2.
The like results for `COc1cc(-c2nc(-c3ccncc3)c(-c3ccc4c(c3)CCC4=NO)[nH]2)ccc1OCCN1CCN(C)CC1.Cl` were, in that order, 99%, 77% and 53%.
On to `CCCCCCN1CCC(NCc2ccc(CN(C)C)cc2)CC1.O=C(O)C(F)(F)F`, for which the Inhibition in the assay with Plasmodium falciparum [1] was 92%; in the assay on Plasmodium falciparum [2], 26%; in the assay on HepG2 it was 18%.
With `CC[C@H](C)CNC(=O)c1ccnc(-c2cccc(CN(C)C3CCN(C)CC3)c2)c1.O=C(O)C(F)(F)F`, the results for the Inhibition in the assay with Plasmodium falciparum [1], in the assay with Plasmodium falciparum [2] and in the assay on HepG2 were 100%, 33% and 0%, respectively.
As to `C=CCc1cc(Cc2cnc(N)nc2N)cc(CCC)c1O`, the Inhibition was 90% in the assay on Plasmodium falciparum [1], 2% in the assay on Plasmodium falciparum [2] and 54% in the assay on HepG2.
Take `Cc1cc([N+](=O)[O-])ccc1N1CCN(CCCCNC(=O)c2ccc(NC(=O)c3ccc(Cl)cc3)cc2)CC1`: the Inhibition in the assay with Plasmodium falciparum [1] is given as 92%; with Plasmodium falciparum [2], 0%; in the assay with HepG2, 33%.
In the case of `O=C(Nc1ccc(C(F)(F)F)cc1)N[C@H]1CCN(CCCCCNC(=O)C2CC2c2ccc(Cl)c(Cl)c2)C1` (stereo partly drawn), the results for the Inhibition in the assay on Plasmodium falciparum [1], with Plasmodium falciparum [2] and in the assay with HepG2 were 96%, 0% and 41%, respectively.
On to `COc1ccc(Nc2ncc3c(-c4cccc(NC(=O)c5ccccc5)c4)c[nH]c3n2)cc1OC`, for which the Inhibition in the assay on Plasmodium falciparum [1] stood at 100%; in the assay with Plasmodium falciparum [2], 95%; in the assay on HepG2, 54%.
`O=C(CSc1ccccn1)Nc1c(F)cccc1F`: the Inhibition in the assay with Plasmodium falciparum [1] is 88%; in the assay on Plasmodium falciparum [2], 0%; in the assay on HepG2 it was 0%.
For the compound `Nc1c2ccccc2nc2cc(Cl)ccc12`, the Inhibition in the assay with Plasmodium falciparum [1] was found to be 100%; in the assay on Plasmodium falciparum [2], 86%; in the assay on HepG2 it was 24%.
Regarding `Cc1cc(NC(=O)NCCN2CCC(NC(=O)c3ccc(Cl)cc3)CC2)c2ccccc2n1`, the Inhibition in the assay with Plasmodium falciparum [1] is listed as 90%; with Plasmodium falciparum [2] it was 54%; with HepG2, 0%.
Regarding `COc1ccc(CN2CCCC(OC(c3ccc(F)cc3)c3ccc(F)cc3)C2)c(O)c1` (stereo not drawn), the Inhibition turned out to be 100% in the assay with Plasmodium falciparum [1], 99% in the assay on Plasmodium falciparum [2] and 16% with HepG2.
As for `O=C(Nc1ccc(OC2CCN(Cc3ccc(F)cc3)CC2)c(Cl)c1)c1ccsc1.O=C(O)C(F)(F)F`, the Inhibition came out at 94% in the assay on Plasmodium falciparum [1], 90% in the assay on Plasmodium falciparum [2] and 5% with HepG2.
Take `CC(C)CNCc1cccc(-c2ccc(CN(CCCN3CCN(C)CC3)C(=O)CCC3CCCC3)cc2)c1.O=C(O)C(F)(F)F`: the Inhibition came out at 98% with Plasmodium falciparum [1], 89% in the assay on Plasmodium falciparum [2] and 82% in the assay on HepG2.
As to `O=C(/C=C/c1ccc(Cl)c(Cl)c1)NCCCCCCN1CCCN(C(=O)Nc2ccc(F)c(F)c2)CC1`, the Inhibition in the assay on Plasmodium falciparum [1] amounted to 89%; with Plasmodium falciparum [2] it was 2%; with HepG2, 72%.
As for `COc1ccc(C=NNc2ccnc3cc(F)c(C)cc23)c2ccccc12`, the Inhibition in the assay on Plasmodium falciparum [1] stood at 100%; in the assay on Plasmodium falciparum [2], 85%; in the assay with HepG2, 0%.
For the compound `CC(C)(CNCc1cccc(Oc2cccc(C(F)(F)F)c2)c1)c1nc(-c2ccnc(N)n2)c(-c2ccc(Cl)c(O)c2)[nH]1.Cl`, the Inhibition in the assay with Plasmodium falciparum [1] is 99%; in the assay on Plasmodium falciparum [2], 98%; with HepG2, 23%.
Consider `O=C(Nc1cccc(CN2CCCN(CC3CCCCC3)CC2)c1)c1cc2ccccc2s1.O=C(O)C(F)(F)F`, for which the Inhibition came out at 96% with Plasmodium falciparum [1], 15% in the assay with Plasmodium falciparum [2] and 29% with HepG2.
`CCN(CCCN1CCCCC1)c1nccc(Nc2ccc(Cl)cc2)n1`: the results for the Inhibition with Plasmodium falciparum [1], with Plasmodium falciparum [2] and with HepG2 were 89%, 63% and 19%, respectively.
Regarding `CCCN(Cc1nnc(-c2ccco2)o1)C(=O)C1CCN(c2ncc(C(F)(F)F)cc2Cl)CC1`, the Inhibition in the assay on Plasmodium falciparum [1] amounted to 98%; with Plasmodium falciparum [2] it was 92%; with HepG2 it was 19%.
With `Cc1cccc(Cn2nc(-c3ccccc3)c(N3CCCCC3)cc2=O)c1`, the Inhibition in the assay with Plasmodium falciparum [1] was 98%; with Plasmodium falciparum [2], 0%; in the assay on HepG2, 29%.
Regarding `O=C(C1CCCC1)N1CCOC(CCN2CCC(c3ccccc3)CC2)(c2ccc(Cl)c(Cl)c2)C1` (stereo not drawn), the results for the Inhibition in the assay with Plasmodium falciparum [1], in the assay with Plasmodium falciparum [2] and with HepG2 were 88%, 77% and 16%, respectively.
For `Cc1cccc2nc(-c3ccc(-c4cccc(CNCc5ccc(CN)cc5)c4)s3)[nH]c12.O=C(O)C(F)(F)F`, the values for the Inhibition in the assay with Plasmodium falciparum [1], in the assay on Plasmodium falciparum [2] and in the assay on HepG2 were 99%, 48% and 11%, respectively.
For `Cl.N=c1n(Cc2ccccc2)c2ccccc2n1CC(O)c1ccc(Cl)c(Cl)c1` (stereo not drawn) the same measures were 95%, 98% and 40%.
In the case of `Cc1sc(CNCCCNc2cc(=O)c3ccccc3[nH]2)c(I)c1C.Cl`, the values for the Inhibition in the assay with Plasmodium falciparum [1], in the assay with Plasmodium falciparum [2] and in the assay on HepG2 were 94%, 48% and 0%, respectively.
For the compound `O=C(O)C(F)(F)F.c1cc(-c2ccc(CNCc3ccc(-c4csnn4)cc3)cc2)cc(-c2nc3ccccc3[nH]2)c1`, the Inhibition in the assay with Plasmodium falciparum [1] was determined as 100%; with Plasmodium falciparum [2], 96%; in the assay on HepG2, 60%.
Turning to `COc1ccc2[nH]ccc(=NN=Cc3ccc(Cl)cc3)c2c1`, the Inhibition in the assay on Plasmodium falciparum [1] turned out to be 100%; in the assay on Plasmodium falciparum [2] it was 72%; in the assay with HepG2, 9%.
For the compound `COc1ccc2nccc(N3CCC(SCCNCc4cc5c(cn4)OCCO5)C3)c2n1.Cl` (stereo not drawn), the Inhibition is 100% in the assay with Plasmodium falciparum [1], 100% in the assay with Plasmodium falciparum [2] and 30% in the assay with HepG2.
`CC(C)Cc1ccc(N2CCN(CCCCNC(=O)c3ccc(NC(=O)c4cc(C(F)(F)F)cc(C(F)(F)F)c4)cc3)CC2)cc1`: the Inhibition with Plasmodium falciparum [1] came out at 100%; in the assay with Plasmodium falciparum [2] it was 100%; with HepG2 it was 15%.
In the case of `COCc1ccccc1C(=O)NCCOc1cc(C)cc(C)c1`, the Inhibition amounted to 96% in the assay on Plasmodium falciparum [1], 95% in the assay on Plasmodium falciparum [2] and 26% in the assay on HepG2.
Turning to `O=C(NC(=O)c1ccccc1)NC1CCN(c2ccnc3cc(Cl)ccc23)C1.O=C(O)C(F)(F)F` (stereo not drawn), the Inhibition in the assay on Plasmodium falciparum [1] amounted to 100%; in the assay with Plasmodium falciparum [2], 99%; with HepG2 it was 32%.

These data come from ChEMBL document CHEMBL1157539, “Thousands of chemical starting points for antimalarial lead identification” (Nature, 2010).
